This is a sample that favours compounds with a hit; in the whole collection about 1.3% have one here.
AmpC no deterg: inhibitors of E. coli AmpC beta-lactamase without detergent | P00811 | hit rate 0.52% among 330,000 | AmpC nitrocefin hydrolysis, absorbance 480 nm, 0.0001% Triton | Potency, µM (top dose mostly 57.1 µM), for inactives: at the highest dose activity change, negative = inhibition, hits mostly inhibitors;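 note: plate controls were no compound for no effect and no enzyme for full effect; nearly all actives have a fitted effect of over 20% in size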
Target sequence (P00811 whole entry, looked up): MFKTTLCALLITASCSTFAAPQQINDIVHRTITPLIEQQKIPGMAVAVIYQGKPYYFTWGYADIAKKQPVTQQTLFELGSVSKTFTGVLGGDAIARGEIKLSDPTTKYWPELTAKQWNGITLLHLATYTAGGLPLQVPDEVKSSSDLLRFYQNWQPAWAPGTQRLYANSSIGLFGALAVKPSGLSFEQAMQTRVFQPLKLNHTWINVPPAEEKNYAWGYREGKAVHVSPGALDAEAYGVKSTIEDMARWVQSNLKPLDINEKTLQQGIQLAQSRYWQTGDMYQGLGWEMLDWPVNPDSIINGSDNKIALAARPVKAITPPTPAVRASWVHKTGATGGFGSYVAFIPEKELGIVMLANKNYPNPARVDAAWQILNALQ
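AmpC (5.3 nM in the dispensed reagent) in 20 mM phosphate pH 7.0 with 0.01% (detergent screen) or 0.0001% Triton X-100 was preincubated with compounds for 15 min at room temperature. Nitrocefin was then added from an 800 uM solution, and hydrolysis was followed at 480 nm.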
Vaccinia mCherry: vaccinia inhibition (mCherry reporter). Potency, µM (titrated, usually from 36.5 µM), for the others: at the highest dose activity change, negative = inhibition, most hits filed as inhibitors. Vaccinia virus mCherry reporter infection, fluorescence. hit rate 0.63% among 310,000; calls by dose curve; tested in A549 cells; note: % is set by controls: 0 for no effect and ±100 for the full control effect; nearly all actives have a fitted effect of over 35% in size
SARS PLpro yeast: blocks SARS-CoV papain-like protease in a yeast assay; Potency, µM (titrated, usually from 32.9 µM), for the others: top-dose activity, positive = growth rescue, actives largely listed as activators; hit rate 0.19% among 330,000; S. cerevisiae expressing SARS-CoV PLpro, growth rescue; AID 485353; calls by dose curve; note: 0% is about no effect; nearly all actives have a fitted effect of over 55% in size
AmpC detergent: blocks E. coli AmpC beta-lactamase in detergent assay | Potency, µM (doses to about 114 µM), for the others: at the highest dose activity change, negative = inhibition, actives largely listed as inhibitors | AmpC hydrolysis of nitrocefin, absorbance 480 nm, 0.01% Triton | P00811 | hit rate 0.041% among 370,000;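 note: 0% = no-compound wells and -100% = no-enzyme wells; nearly all actives have a fitted effect of over 25% in size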
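AmpC (5.3 nM in the dispensed reagent) in 20 mM phosphate pH 7.0 with 0.01% (detergent screen) or 0.0001% Triton X-100 was preincubated with compounds for 15 min at room temperature. Nitrocefin was then added from an 800 uM solution, and hydrolysis was followed at 480 nm.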
AMA1 RON2 block: AMA1-RON2 (P. falciparum) interaction inhibition | AID 720542 | AlphaScreen AMA1-biotinylated RON2 peptide binding | Potency, µM (series often up to 58.2 µM), without a hit: at the highest dose activity change, negative = inhibition, actives largely listed as inhibitors | hit rate 0.2% among 360,000;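 note: 0% = vehicle wells and -100% = peptide control; nearly all actives have a fitted effect of over 45% in size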
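AMA1 (3D7) with his tag at 25 nM final met compounds first, then biotinylated RON2 peptide at 25 nM; detection used donor plus acceptor beads, 10 µg/mL apiece, read by AlphaScreen after 30 min at room temperature.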
VACV Venus inh: vaccinia inhibition (Venus reporter) | Vaccinia virus Venus reporter expression, fluorescence | Potency, µM (titrated, usually from 36.5 µM), for inactives: at the highest dose activity change, negative = inhibition, actives largely listed as inhibitors | hit rate 0.46% among 330,000 | AID 720580; calls by dose curve; tested in A549 cells; note: % is set by controls: 0 for no effect and ±100 for the full control effect; nearly all actives have a fitted effect of over 30% in size
* marks the source's active call; other numbers are inactive results; [ ] = another dose, or the depositor's remark. Unless noted, calls come from the whole dose curve; as a rule, active = well fitted curve in the direction sought with a large enough effect; inconclusive = small, poorly fitted or top-dose-only effect, or another doubt; inactive = no such curve, though single readings can be large; an effect the other way counts as inactive or inconclusive. Potency is the fitted concentration of half-maximal effect.

Results for Cc1cc(C)cc(N2CC(O)=C(c3nc4ccccc4c(=O)[nH]3)C2=N)c1 ?
AmpC no deterg: 0.0%; Vaccinia mCherry: -9.8%; SARS PLpro yeast: -0.6%; AmpC detergent: 2.0%; AMA1 RON2 block: 2.5%; VACV Venus inh: -25.5%

Results for CCN(c1ccc(C(O)(C(=O)OC)C(F)(F)F)cc1)S(=O)(=O)c1ccccc1 (stereo not given) ?
AmpC no deterg: 13.7%; Vaccinia mCherry: -0.1%; SARS PLpro yeast: -5.3%; AmpC detergent: -13.5%; AMA1 RON2 block: 13.9%; VACV Venus inh: -22.4%

How did O=C1C2C3C=CC(CC3)C2C(=O)N1/N=C/c1c(O)ccc2ccccc12 (stereo not given) do in these assays?
AmpC no deterg: 138.3%; Vaccinia mCherry: inconclusive; SARS PLpro yeast: 6.7%; AmpC detergent: -9.4%; AMA1 RON2 block: 41.0%; VACV Venus inh: inconclusive

Results for Cn1c(C(=O)NCCCN2CCCCCC2)cc2c(=O)n(C)c3ccccc3c21 ?
AmpC no deterg: 11.2µM*; SARS PLpro yeast: -2.6%; AmpC detergent: inconclusive; AMA1 RON2 block: -3.8%

What do the screens show for `CC(=O)Nc1sc(N/N=C\c2ccccc2)nc1-c1cccs1`?
AmpC no deterg: -35.0%; Vaccinia mCherry: -15.3%; SARS PLpro yeast: -0.6%; AmpC detergent: -14.4%; AMA1 RON2 block: 21.3%; VACV Venus inh: 2.7%

How did CCCSc1nc(-n2ncc(C#N)c2N)c2c3c(sc2n1)CCC(C)C3 (stereo not given) do in these assays?
AmpC no deterg: 2µM*; SARS PLpro yeast: -4.6%; AmpC detergent: -9.1%; AMA1 RON2 block: -5.8%

How did Cc1cc(C)c2c(=O)cc(C(=O)Nc3ccc(S(=O)(=O)Nc4onc(C)c4C)cc3)oc2c1 do in these assays?
Vaccinia mCherry: -9.1%[7.34 µM]; AmpC detergent: -7.9%; VACV Venus inh: -4.0%[7.34 µM]

What do the screens show for `Cc1ccc(C)c(Cn2c(=O)n(-c3ccc(CC(=O)NCc4ccco4)cc3)c(=O)c3sccc32)c1`?
AmpC no deterg: 11.2µM*; Vaccinia mCherry: -3.0%; SARS PLpro yeast: 2.3%; AmpC detergent: inconclusive; AMA1 RON2 block: -10.3%; VACV Venus inh: -2.7%

What do the screens show for `CC1CC2(C)Oc3ccccc3CC2C(C)C1CNCCCN(C)C` (stereo not given)?
AmpC no deterg: 63.3%; Vaccinia mCherry: inconclusive; SARS PLpro yeast: -2.0%; AmpC detergent: 2.6%; AMA1 RON2 block: -11.5%; VACV Venus inh: 14.1µM*

What do the screens show for `CCOc1cc(C2Nc3ccccc3NC3=C2C(=O)CC(C)(C)C3)ccc1O` (stereo not given)?
AmpC no deterg: -32.2%; SARS PLpro yeast: -4.4%; AmpC detergent: -2.8%; AMA1 RON2 block: 59.9%

How did CCCNC(=O)c1nnsc1S(=O)(=O)c1ccc(Cl)cc1 do in these assays?
AmpC no deterg: -35.2%; Vaccinia mCherry: inconclusive; SARS PLpro yeast: -33.5%; AmpC detergent: -9.0%; AMA1 RON2 block: 1.2%; VACV Venus inh: 12.6µM*

What do the screens show for `C#CCOCCOCCOCCNc1nc(N2CCN(C(=O)CCCCCCCCCCNC(=O)[C@H](CCCCN)n3cc(C[C@@H](C)CC)nn3)CC2)nc(N2CCN(C(=O)CCCCCCCCCCNC(=O)[C@H](CCCN=C(N)N)n3cc(C[C@@H](C)CC)nn3)CC2)n1`?
AmpC no deterg: 270.8%; Vaccinia mCherry: inconclusive; SARS PLpro yeast: 1.3%; AmpC detergent: inconclusive; AMA1 RON2 block: inconclusive; VACV Venus inh: 8.91µM*

How did Cc1ccc(CNC(=O)c2ccc3nc4[nH]c5ccccc5c4nc3c2)cc1 do in these assays?
AmpC no deterg: -29.9%; SARS PLpro yeast: -1.8%; AmpC detergent: inconclusive

How did CCC1CN(CCNC(=O)c2cc(C(C)C)nn2C)Cc2cc(OC)ccc2O1 (stereo not given) do in these assays?
Vaccinia mCherry: -19.0%; VACV Venus inh: -18.9%

Results for CCCCn1nnc(NC(=S)NC(=O)c2cccs2)n1 ?
AmpC no deterg: -16.8%; Vaccinia mCherry: inconclusive; SARS PLpro yeast: -61.4%; AmpC detergent: -0.1%; AMA1 RON2 block: 26.1%; VACV Venus inh: 2.24µM*

How did Brc1cccc(-c2n[nH]c(-c3ccccc3)n2)c1 do in these assays?
AmpC no deterg: 8.91µM*; Vaccinia mCherry: inconclusive; SARS PLpro yeast: -20.5%; AmpC detergent: -3.6%; AMA1 RON2 block: -4.7%; VACV Venus inh: inconclusive

Bioassay records from PubChem.
